An excerpt weighted towards active compounds, which were near 3.5% of everything screened.
LEDGF integ inh: blocks HIV-1 LEDGF/p75-dependent DNA integration | TR-FRET IN-LEDGF/p75 DNA integration, Eu/Cy5 | inhibition, % at 3.7 µM | hit rate 0.64% among 370,000 | AID 743269;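 active means inhibition above the screen-wide mean plus 3 SD, cut at about 13% in these data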;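 further: signal is the Cy5 over europium emission ratio at 671 and 618 nm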
rCAG binder: r(CAG) repeat RNA binding | TO-PRO-1 dye displacement fluorescence | inhibition, % at 3 µM | hit rate 1.3% among 370,000;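 active means inhibition above the plate cutoff, the mean of all test compounds on that plate plus 3 SD, cut at about 35% in these data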;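 further: higher means more dye released from RNA so lower well fluorescence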
DNMT1 inh: inhibitors of human DNMT1. P26358. hit rate 0.83% among 360,000. AID 588458. DNMT1 molecular beacon, Hinp1I cleavage, fluorescence. inhibition (reported as % activation of signal), % at 10 µM; in the data active means inhibition above about 50%
Target sequence (P26358 504-1616 limits assumed): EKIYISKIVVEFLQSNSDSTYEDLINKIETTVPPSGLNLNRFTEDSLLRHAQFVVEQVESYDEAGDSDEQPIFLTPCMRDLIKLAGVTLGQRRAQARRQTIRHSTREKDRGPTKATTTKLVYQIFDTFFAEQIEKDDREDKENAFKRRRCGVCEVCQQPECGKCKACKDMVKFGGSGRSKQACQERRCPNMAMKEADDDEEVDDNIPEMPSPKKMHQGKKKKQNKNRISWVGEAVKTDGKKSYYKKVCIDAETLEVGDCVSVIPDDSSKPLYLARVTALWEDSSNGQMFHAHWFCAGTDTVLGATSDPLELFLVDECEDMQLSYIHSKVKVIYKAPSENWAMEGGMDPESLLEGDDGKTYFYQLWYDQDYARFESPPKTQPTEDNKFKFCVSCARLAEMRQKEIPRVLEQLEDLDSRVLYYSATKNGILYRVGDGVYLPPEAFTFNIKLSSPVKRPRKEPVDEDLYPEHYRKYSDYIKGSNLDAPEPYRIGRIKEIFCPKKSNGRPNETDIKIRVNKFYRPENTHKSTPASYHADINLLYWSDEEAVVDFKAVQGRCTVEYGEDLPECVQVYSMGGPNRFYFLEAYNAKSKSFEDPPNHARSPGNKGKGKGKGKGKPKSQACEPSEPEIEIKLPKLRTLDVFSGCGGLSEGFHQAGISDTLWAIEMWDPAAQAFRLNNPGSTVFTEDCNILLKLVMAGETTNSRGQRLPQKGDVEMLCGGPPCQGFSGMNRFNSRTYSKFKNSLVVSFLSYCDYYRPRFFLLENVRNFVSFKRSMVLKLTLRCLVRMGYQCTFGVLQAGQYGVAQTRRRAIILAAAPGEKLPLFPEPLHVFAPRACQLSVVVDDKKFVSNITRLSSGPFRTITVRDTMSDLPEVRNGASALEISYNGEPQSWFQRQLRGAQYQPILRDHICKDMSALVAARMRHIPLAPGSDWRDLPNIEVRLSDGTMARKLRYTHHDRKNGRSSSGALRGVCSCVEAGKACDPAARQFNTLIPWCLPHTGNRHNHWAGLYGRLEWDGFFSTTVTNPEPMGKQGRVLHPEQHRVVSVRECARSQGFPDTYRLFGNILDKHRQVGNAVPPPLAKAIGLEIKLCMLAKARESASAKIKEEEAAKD
UHRF1 binding: human UHRF1 methylated DNA binding inhibitors | Q96T88 | UHRF1 binding to methylated oligo, TR-FRET | hit rate 0.75% among 370,000 | inhibition, % at 4.4 µM; in the data active means inhibition above about 21%;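 further: UHRF1 SRA domain binding a hemimethylated CpG hairpin DNA probe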
PG9 binder: binds the HIV-1 gp120 antibody PG9. TR-FRET gp120-PG9 antibody binding. inhibition, % at 6.7 µM. hit rate 0.43% among 360,000. AID 624416; in the data active means inhibition above about 8.5%
MBD2 DNA inh: MBD2-methylated oligo binding inhibition. TR-FRET, MBD2 binding to methylated oligonucleotide. inhibition, % at 4.4 µM. hit rate 0.31% among 370,000; in the data active means inhibition above about 13%
PG9 binder conf: PG9 antibody binding, confirmed; shares compounds with PG9 binder; TR-FRET PG9 antibody binding, biochemical; inhibition, % at 6.7 µM; hit rate 90% among 1,500; in the data active means inhibition above about 9%
PGV04 counter: counter-screen for PG9 binders: binding control antibody PGV04; shares compounds with PG9 binder; inhibition, % at 6.7 µM; hit rate 95% among 1,500; AID 651604; TR-FRET PGV04 antibody-gp120 binding, biochemical; in the data active means inhibition above about 9.5%
Of the large screens only hits and unclear results are named; the others gave an inactive call (follow-up assays come after a bar, where shown).

CCc1ccc(OCC(=O)c2c(O)c3ccccc3oc2=O)cc1	none
CCOC(=O)c1c(C)oc2c1cc(O)c1ccccc12	none
O=C(CCCn1c(SCc2cccc(F)c2)nc2ccccc2c1=O)NCC1CCCO1 (stereo unspecified)	PG9 binder 13.2 | PG9 binder conf 9.5 | PGV04 counter 12.5
CCOC(=O)C1CCN(C(=O)C(Cc2ccc3c(c2)OCO3)NC(C)=O)CC1 (stereo unspecified)	none (no result: DNMT1 inh, PG9 binder)
CCn1c(=O)c(C(=O)Nc2ccccc2S(N)(=O)=O)c(O)c2ccccc21	PG9 binder 15 | PG9 binder conf inactive | PGV04 counter 14
CC(=O)c1ccc(N2CCN(S(=O)(=O)c3ccc4c(c3)NC(=O)CO4)CC2)cc1	PG9 binder 22 | PG9 binder conf 28 | PGV04 counter 39
CC(=O)N/C(=C\c1ccccc1)C(=O)OCc1cccc(S(=O)(=O)N(C)C)c1	none
Cc1cnc(NC(=O)CCCSc2nc3ccccc3s2)s1	PG9 binder 13 | PG9 binder conf 18 | PGV04 counter 25
Cc1cc(SCC(=O)Nc2ncc(Cl)cc2Cl)nc2ccccc12	PG9 binder 12 | PG9 binder conf 15 | PGV04 counter 20
O=C(Nc1cccc(S(=O)(=O)NC2=NCCC2)c1)c1cn(-c2ccccc2)nc1-c1ccc(F)cc1	none
O=c1c2ccccc2[nH]c(=S)n1Cc1ccc2c(c1)OCO2	PG9 binder 8.6 | PG9 binder conf 12.2 | PGV04 counter 21.8
O=C(Nc1ccc(OCc2ccccc2)cc1)Nc1nnc([C@H]2C[C@H](O)[C@@H](CO)O2)s1	none
CC(=O)Nc1ccc(-c2cc(-c3ccc(NC(C)=O)cc3)nc(-c3ccc(NC(C)=O)cc3)n2)cc1	PG9 binder 29 | PG9 binder conf 25 | PGV04 counter 45
O=C(c1cccs1)N1CCC(c2nc3c(nnn3Cc3cccc(Cl)c3)c(=O)[nH]2)CC1	none
COc1ccccc1C(=O)Nc1ccc2c(C)cc(=O)oc2c1	PG9 binder 17 | PG9 binder conf 20 | PGV04 counter 30
Cc1ccsc1C(=O)Nc1ccc(O)c(-c2nc3ccccc3s2)c1	PG9 binder 50.5 | PG9 binder conf 58.4 | PGV04 counter 77.8
CCCCn1c(SCC(=O)NCc2ccccc2)nc2ccc(N3CCOCC3)cc2c1=O	PG9 binder 19 | PG9 binder conf 35 | PGV04 counter 56
O=C(NCC(c1ccc(F)cc1)N1CCOCC1)c1ccc(OCc2ccccc2)cc1 (stereo unspecified)	PG9 binder 17.2 | PG9 binder conf 16.7 | PGV04 counter 21.7
CCc1ccc(Nc2nc3ccccc3c(=O)s2)cc1	none
O=C(CNC(=O)c1ccc(Br)cc1)c1ccc(Br)cc1	PG9 binder 11.2 | PG9 binder conf 17.9 | PGV04 counter 25.6
CCOC(=O)/C(C#N)=C/c1cc2ccccc2nc1N1CCCCC1	PG9 binder 27 | PG9 binder conf 25 | PGV04 counter 30
COc1ccccc1NC(=O)/C=C\c1ccco1	none
Cc1cccc(NC(=O)CNC(=O)c2sc3ccccc3c2Cl)n1	PG9 binder 12 | PG9 binder conf inactive | PGV04 counter 41
Cc1cc(NS(=O)(=O)C2CCN(C(=O)Cc3ccc(Cl)c(Cl)c3)CC2)no1	none (no result: DNMT1 inh, PG9 binder)
O=C(NCCC1=CCCCC1)C1CCN(S(=O)(=O)c2ccccc2[N+](=O)[O-])CC1	none (no result: DNMT1 inh, PG9 binder)
CCCCCCCCN1C(=O)[C@@H](CC(=O)NCCC(C)C)C[C@@]2(C(=O)OC)C1=C[C@H](COCc1ccccc1)O[C@@H]2C	none (no result: DNMT1 inh, PG9 binder)
COc1ccc(NC(=O)CN(C)C(=O)CNC(=O)c2sc3ccccc3c2Cl)cc1	none
COc1ccc2nc(-c3ccccc3)[nH]c(=O)c2c1	PG9 binder 53.6 | PG9 binder conf 67.9 | PGV04 counter 76.5
COc1ccc(C)cc1NC(=O)CSc1nnc(-c2ccc(Br)cc2)o1	PG9 binder 11 | PG9 binder conf 19 | PGV04 counter 26
COc1cccc(CN2CCC2(C)C(=O)Nc2ccc(C)cc2)c1F (stereo unspecified)	none
Cc1cc(NS(=O)(=O)c2ccc(NC(=O)CSc3nnc(-c4ccncc4)n3-c3ccccc3)cc2)nc(C)n1	none (no result: DNMT1 inh, PG9 binder)
O=C(Nc1cccc(S(=O)(=O)NC2=NCCCCC2)c1)c1ccc(Cl)cc1	none
CCOC(=O)N1CCC(NC(=O)c2cc(-c3ccc(OC)cc3)nc3ccccc23)CC1	PG9 binder 9.5 | PG9 binder conf inactive | PGV04 counter 11
O=C(Nc1cccc(Cl)c1Cl)C1CCN(c2ncccn2)CC1	PG9 binder 9.2 | PG9 binder conf 13 | PGV04 counter 14
O=C(COC(=O)c1ccc2ccccc2c1)Nc1ncc(C(F)(F)F)cc1Cl	PG9 binder 14.7 | PG9 binder conf 18.1 | PGV04 counter 27.1
O=C(C1=C(O)C(=O)N(CC2CCCO2)C1c1ccc(Cl)cc1Cl)c1ccco1 (stereo unspecified)	PG9 binder 11 | PG9 binder conf 19 | PGV04 counter 23
COCC(=O)Nc1sc2c(c1C(=O)OC)CCCC2	none
Cc1ccc(OCCCC(=O)NNC(=O)c2ccccn2)cc1	none
COc1cc(C(=O)NCc2ccc(-c3nc4ccccc4s3)cc2)cc(OC)c1OC	PG9 binder 10.2 | PG9 binder conf 18.9 | PGV04 counter 29.0
O=c1c2cc3c(nc2[nH]c(=S)n1-c1ccccc1)CCCC3	PG9 binder 22.5 | PG9 binder conf 31.4 | PGV04 counter 33.9
OCc1cn(-c2ccccc2)nc1-c1ccco1	none
COc1ccccc1CNC(=O)CN1C(=O)NC2(CCCC2)C1=O	none
O=C(NC1CCCCN(Cc2ccc(Cl)cc2)C1=O)c1ccccn1 (stereo unspecified)	none (no result: DNMT1 inh, PG9 binder)
O=C(Nc1nnc(SCc2ccc(F)cc2)s1)c1ccc2ncsc2c1	PG9 binder 9.7 | PG9 binder conf 19 | PGV04 counter 25
COCCN(CCOC)C(=O)c1c[nH]c2ccc(S(=O)(=O)N(C)c3ccc(F)cc3)cc2c1=O	PG9 binder 9.6 | PG9 binder conf 11 | PGV04 counter 12
Cc1cccnc1NC(=O)CNC(=O)c1sc2ccccc2c1Cl	none
CC(C)CN(C(=O)COc1ccc([N+](=O)[O-])cc1)c1c(N)n(CC(C)C)c(=O)[nH]c1=O	none
O=C(c1ccccc1)N1CCC(c2nc(-c3ccc(S(=O)(=O)N4CCOCC4)cc3)no2)CC1	none
CC(C)C(C#CC1CC1)NCc1ccc2c(c1)OCO2 (stereo unspecified)	none (no result: DNMT1 inh, PG9 binder)
COc1ccc(CC(=O)OCc2cc3ccc(C)cc3[nH]c2=O)cc1	PG9 binder 17 | PG9 binder conf 18 | PGV04 counter 30

Screens deposited in PubChem BioAssay by several laboratories.
